Values without a mark were called inactive. Calls of active or inactive are those of the source.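 The calls were made as follows: active = Her2 level under about 52% in both replicate screens, with viability over 70% of control (limit read from the data); inconclusive = Her2 under the limit in one screen only, or viability under 70%; inactive = Her2 level above the set limit.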

The target of this test is Receptor tyrosine-protein kinase erbB-2 (Homo sapiens) (UniProt P04626). Nature of the test: Her2 expression decrease, cell viability multiplex – SKBR3 breast tumor cells, AlphaScreen, ATP viability, primary screen (AID 461).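 Also: lower value means less Her2 protein in the cells.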 The following applies: 18-24 h, at 10 µM, hits give low values. (In Alpha technology, singlet oxygen from a donor bead excites a nearby acceptor bead.)
Sequence of Receptor tyrosine-protein kinase erbB-2 (Homo sapiens) (P04626 whole entry, looked up): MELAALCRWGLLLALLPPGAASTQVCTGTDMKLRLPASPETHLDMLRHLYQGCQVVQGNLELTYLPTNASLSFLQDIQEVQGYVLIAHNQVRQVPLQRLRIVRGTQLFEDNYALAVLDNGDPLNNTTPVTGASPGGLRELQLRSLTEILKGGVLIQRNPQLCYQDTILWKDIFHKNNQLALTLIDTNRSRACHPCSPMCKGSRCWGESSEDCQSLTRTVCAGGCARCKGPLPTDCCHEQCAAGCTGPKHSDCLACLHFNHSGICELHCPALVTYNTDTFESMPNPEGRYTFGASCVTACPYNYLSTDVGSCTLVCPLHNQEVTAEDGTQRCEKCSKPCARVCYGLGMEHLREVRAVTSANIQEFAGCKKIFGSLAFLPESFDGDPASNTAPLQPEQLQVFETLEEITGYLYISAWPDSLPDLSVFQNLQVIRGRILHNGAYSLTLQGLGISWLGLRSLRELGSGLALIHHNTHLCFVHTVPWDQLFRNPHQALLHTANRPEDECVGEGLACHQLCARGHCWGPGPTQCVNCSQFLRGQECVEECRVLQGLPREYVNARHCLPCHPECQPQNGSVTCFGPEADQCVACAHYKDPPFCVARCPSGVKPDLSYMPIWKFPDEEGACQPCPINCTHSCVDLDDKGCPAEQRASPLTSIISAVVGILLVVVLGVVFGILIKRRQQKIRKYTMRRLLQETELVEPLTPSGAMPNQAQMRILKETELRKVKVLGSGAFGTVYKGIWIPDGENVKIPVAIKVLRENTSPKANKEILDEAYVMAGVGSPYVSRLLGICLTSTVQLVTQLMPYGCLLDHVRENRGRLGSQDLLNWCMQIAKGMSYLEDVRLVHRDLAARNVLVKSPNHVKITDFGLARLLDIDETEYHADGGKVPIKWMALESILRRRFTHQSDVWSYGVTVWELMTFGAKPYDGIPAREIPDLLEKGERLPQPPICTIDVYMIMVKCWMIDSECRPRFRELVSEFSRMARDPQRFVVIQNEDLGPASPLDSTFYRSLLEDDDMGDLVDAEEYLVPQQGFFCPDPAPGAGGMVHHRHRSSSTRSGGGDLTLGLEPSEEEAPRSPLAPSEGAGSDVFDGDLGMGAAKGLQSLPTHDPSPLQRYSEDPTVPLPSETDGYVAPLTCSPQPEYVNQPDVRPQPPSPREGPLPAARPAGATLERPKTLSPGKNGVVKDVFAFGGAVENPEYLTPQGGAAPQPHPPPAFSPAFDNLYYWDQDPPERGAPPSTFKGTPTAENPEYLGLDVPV
With `CCOC(=O)c1nnc2cc(-c3ccc(Br)cc3)nn2c1C`, the Her2 level was 93.5%.
As for `COc1cccc(C(=O)Nc2c(C(N)=O)oc3ccccc23)c1`, the Her2 level is 69%.
In the case of `CCn1c(CNc2ccc(OC)cc2)nnc1SCC(=O)c1ccc(OC)cc1`, the Her2 level is 91%.
Take `COc1ccc(Br)cc1C1N2CC3(C)CN1CC(C)(C2)C3=O` (centres undefined): the Her2 level is 89.5%.
For the compound `CCOC(=O)c1sc(NC(=O)CSc2n[nH]c(-c3ccccc3)n2)c(C#N)c1C`, the Her2 level was 65.5%.
Consider `CCOC(=O)N1CCN(CCC(=O)c2ccc(Cl)cc2)CC1`, for which the Her2 level is 89.5%.
As to `CCOC(=O)c1c(C)oc2c1c(C(c1ccncc1)N1CCOCC1)c(O)c1ccccc12` (centres undefined), the Her2 level is 85%.
In the case of `Cc1c(NC(=O)c2ccc(=O)oc2)c(=O)n(-c2ccccc2)n1C`, the Her2 level is 89%.
To `CCOc1ccccc1-n1nnnc1SCC(=O)Nc1cc2oc3ccccc3c2cc1OC` belongs 102%.
Turning to `CC1=C(C(=O)OC2CCCCC2)C(c2ccc(C)o2)C2=C(CC(C)(C)CC2=O)N1` (centres undefined), the Her2 level was 83%.
Take `Cc1nc2ccccc2c(=O)n1NC(=O)c1c(O)c2c(n(CC(C)C)c1=O)CCCC2`: the Her2 level was 73.5%.
On to `COc1ccc(C2=NOC(C(=O)Nc3cc(Br)ccc3O)C2)cc1OC` (centres undefined), for which the Her2 level is 89%.
Turning to `Cc1ccc(NC(=O)c2oc3ccc(S(=O)(=O)N4CCOCC4)cc3c2C)cc1C`, the Her2 level is 83.5%.
Under `Cc1nn(-c2nc3ccccc3s2)c(C)c1Oc1ccccc1O` stands 79.5%.
Consider `Cc1ccc(S(=O)(=O)c2cc3c(=O)n4ccccc4nc3n(CC3CCCO3)c2=N)cc1C` (centres undefined), for which the Her2 level is 77.5%.
Turning to `Cc1ccc(C)c(S(=O)(=O)C(C#N)c2nc3ccccc3nc2N2CC(C)OC(C)C2)c1` (centres undefined), the Her2 level is 77%.
Regarding `COC(=O)c1ccccc1S(=O)(=O)N(Cc1cc2cc3c(cc2[nH]c1=O)OCO3)C1CCCCC1`, the Her2 level was 98.5%.
For `CC(C)C(=O)Nc1ccc(C(=O)NCc2cccnc2)cc1`, the Her2 level was 108%.
In the case of `C=C(c1ccc(O)cc1)c1ccc(O)cc1`, the Her2 level was 93%.
On to `Cc1ccc2c(c1)c1c(n2CC(O)Cn2c(C)nc3ccccc32)/C(=N\O)CCC1` (centres undefined), for which the Her2 level is 76.5%.
As to `C=CCn1c(COc2ccc(Cl)cc2)nnc1SCC(=O)N1CC(=O)Nc2ccccc21`, the Her2 level was 76.5%.
On to `CCC(Sc1nc2n[nH]c(C)c2c(=N)n1-c1cc(Cl)ccc1C)C(=O)N1CCOCC1` (centres undefined), for which the Her2 level is 96%.
Under `CCOC(=O)c1ccc(N2C(=O)CC(Sc3nnc(C)s3)C2=O)cc1` (centres undefined) stands 100%; under `N#CC1=C(N)n2c(s/c(=C\c3ccco3)c2=O)=C(C#N)C1c1ccco1` (centres undefined), 31.5% (active); under `COc1ccc(N2CCN(Cc3cc(=O)oc4cc(C)c(Cl)c(C)c34)CC2)cc1`, 83.5%.
For `Cc1ccc(S(=O)(=O)N2CCOCC2)cc1C(=O)Nc1ccc(-c2cn3ccsc3n2)cc1`, the Her2 level is 80.5%.
With `CCCCCCc1ccc(-c2ncc(N)cn2)cc1`, the Her2 level was 90.5%.
With `COc1cc(-c2noc(-c3ccccc3C(=O)NCc3ccco3)n2)cc(OC)c1OC`, the Her2 level was 72.5%.
To `Cc1ccc2nc(NC(=O)C3CCN(S(=O)(=O)c4cccc5nsnc45)CC3)sc2c1` belongs 63.5%; to `CCOC(=O)c1sc(Nc2nc3c(OC)cccc3s2)nc1C`, 72%.
Take `CC(=O)c1ccccc1Oc1nc(CN2CCOCC2)nc2scc(-c3cccs3)c12`: the Her2 level was 79%.
In the case of `CCn1c2ccccc2c2cc(NC(=O)Cc3ccc(S(=O)(=O)N4CCOCC4)s3)ccc21`, the Her2 level was 76.5%.
Take `Cc1[nH]nc(N=CC2=C(O)CC(C)(C)CC2=O)c1-c1ccc(Cl)cc1`: the Her2 level is 94.5%.
`N#CC(C(=O)C1CCCCC1)c1nc2ccccc2[nH]1` (centres undefined): the Her2 level was 89.5%.
To `O=C(CSc1nnc2scc(-c3ccccc3)n12)Nc1nsc(-c2ccccc2)n1` belongs 78%; to `CC(C)(C)n1nnnc1C(c1ccccc1)N1CCc2ccccc2C1` (centres undefined), 82%; to `CCc1cc2c(=O)c(-c3nc4ccccc4[nH]3)coc2cc1OC(=O)N1CCOCC1`, 81.5%.
Take `O=C(Nc1sc2c(c1C(=O)NCc1ccco1)CCCC2)c1ccc2c(c1)OCO2`: the Her2 level was 92.5%.
Take `Cc1cccc(N2CCN(C(=O)c3ccc(NS(=O)(=O)c4c(C)noc4C)cc3)CC2)c1C`: the Her2 level was 106%.
